# Assay results as given in PubChem BioAssay (NCATS).
# Records with an inconclusive call do not appear. A call without a number means that no potency is given here. Calls of active or inactive are those of the source. Calls follow the shape of the dose curve; as a rule, active = well fitted cell-killing curve with a large enough effect; inconclusive = small, poorly fitted or top-dose-only effect; inactive = flat fitted curve, though single readings scatter.
# Assay: Cell Viability - LYMP2-022 (AID 987); also: nearly all actives have a fitted effect of over 55% in size
# Settings: LYMP2-022 lymphoblastoid cell viability; series mostly up to 92.2 µM
# Outline: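 In this qHTS cytotoxicity screen, compound titrations were incubated 24 hr at 37 C with human lymphoblastoid cells in complete medium. Luciferase-based ATP luminescence provided the viability signal.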
# Potency is read from the fitted curve at half-maximal effect.
row,Structure (SMILES),Potency
1,Oc1ccc(Cl)cc1,inactive
2,COP(=S)(OC)Oc1ccc(SC)c(C)c1,inactive
3,CC(C)c1cccc(C(C)C)c1O,inactive
4,C[C@]12CCC(=O)C=C1CC[C@@H]1[C@@H]2CC[C@]2(C)C(=O)CC[C@@H]12,inactive
5,CCC(C)(C)c1ccc(O)cc1,inactive
6,C[C@]12CCC(=O)C=C1CC[C@@H]1[C@@H]2CC[C@@]2(C)[C@H]1CC[C@]2(C)O,inactive
7,CCCC(C)(COC(N)=O)COC(N)=O,inactive
8,C[C@]1(O)CC[C@H]2[C@@H]3CCC4=CC(=O)CC[C@]4(C)[C@@]3(F)[C@@H](O)C[C@@]21C,inactive
9,COc1cc(OC)c(OC)cc1C=O,inactive
10,CCOC(=O)CC(SP(=S)(OC)OC)C(=O)OCC (configuration not stated),inactive
11,Clc1ccc(C(c2ccc(Cl)cc2)C(Cl)(Cl)Cl)cc1,inactive
12,CC(C)NC(C)C,inactive
13,Nc1ccccc1C(=O)O,inactive
14,Nc1ccccc1,inactive
15,O=C(O)CCCc1ccc(N(CCCl)CCCl)cc1,39.8 µM (active)
16,NCCc1ccc(O)cc1,inactive
17,O=P1(N(CCCl)CCCl)NCCCO1 (configuration not stated),inactive
